The structures appear in SMILES notation. Counter-ions that a name gives are not always drawn.

The test system of one test is MARIMO. Briefly: cell viability relative to vehicle control; higher = less cytotoxic. The settings on record: 10 µM; SRSF2 genotype: SRSF2 wt/wt. The procedure, abridged: (§1)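 Mutant clones made by CRISPR editing and their isogenic wild-type counterparts, from four leukaemia lines, were exposed to a single 10 µM dose of each library compound for 48 h. The supernatant was then removed and CellTiter-Glo luminescence was read. Viability was reported as percent of the on-plate vehicle control.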
Regarding `CCOc1ccc(Cc2cc([C@@H]3O[C@H](SC)[C@@H](O)[C@H](O)[C@H]3O)ccc2Cl)cc1` [Sotagliflozin (LX4211)], the cell viability worked out at 97.3%.

For the compound `c1cc(CN2CCCNCCNCCCNCC2)ccc1CN1CCCNCCNCCCNCC1` [Plerixafor], the cell viability came out at 100%.

As for `Nc1ncnc2c1ncn2C(C=O)OC(C=O)CO` (stereo unspecified) [Adenosine Dialdehyde (ADOX)], the cell viability is 59.4%.

As to `COc1ccc(CNc2nc(N3CCC[C@H]3CO)ncc2C(=O)NCc2ncccn2)cc1Cl` [Avanafil], the cell viability worked out at 106%.

Regarding `CC(C)=CC(O)C/C(C)=C/COc1c2ccoc2cc2oc(=O)ccc12` (stereo unspecified) [Notopterol], the cell viability was 57.1%.

For `Cc1nc(N(C)C(=O)Cc2ccc(-c3ccccn3)cc2)sc1S(N)(=O)=O` [Pritelivir (BAY 57-1293)], the cell viability was 112%.

Consider `C[C@@H](CN1CC(=O)NC(=O)C1)N1CC(=O)NC(=O)C1` [Dexrazoxane], for which the cell viability is 96.9%.

Consider `O=C(O)[C@H]1O[C@@H](Oc2cc3oc(-c4ccc(O)cc4)cc(=O)c3c(O)c2O)[C@H](O)[C@@H](O)[C@@H]1O` [Scutellarin], for which the cell viability came to 104%.

With `CC(C)=CCCC(C)(O)C1CCC2(C)C1C(O)CC1C3(C)CCC(O)C(C)(C)C3C(OC3OC(CO)C(O)C(O)C3OC3OC(C)C(O)C(O)C3O)CC12C` [(20S)Ginsenoside Rg2], the cell viability is 108%.

In the case of `C=CC(=O)N[C@H]1CCOC[C@H]1Nc1ncc2cc(-c3c(Cl)c(OC)cc(OC)c3Cl)ccc2n1`, the cell viability was found to be 90.5%.

On to `C=C[C@]1(C)C[C@@H](OC(=O)CSC(C)(C)CNC(=O)[C@H](N)C(C)C)[C@]2(C)[C@H](C)CC[C@]3(CCC(=O)[C@H]32)[C@@H](C)[C@@H]1O` [Valnemulin HCl], for which the cell viability was 74.9%.

The test system of the next test is MOLM14. The test is described as above. The settings on record: 10 µM; SRSF2 genotype: SRSF2 P95H/wt. The procedure, abridged:
as §1
Turning to `COc1ccc2c(c1)c(CC(=O)OCC(=O)O)c(C)n2C(=O)c1ccc(Cl)cc1` [Acemetacin (Emflex)], the cell viability worked out at 95.4%.

With `CC(c1cc2ccccc2s1)N(O)C(N)=O` (stereo unspecified) [Zileuton], the cell viability came out at 98.7%.

Regarding `COc1ccc(C(=O)CC(=O)c2ccc(C(C)(C)C)cc2)cc1` [Avobenzone (Parsol 1789)], the cell viability turned out to be 87.6%.

As for `CNC(=O)[C@H](Cc1ccccc1)NC(=O)[C@H](CC(C)C)[C@H](CSc1cccs1)C(=O)NO` [Batimastat (BB-94)], the cell viability stood at 89.4%.

Turning to `Nc1ncnc2c1c(-c1cccc(OCc3ccccc3)c1)cn2C1CC(CN2CCCC2)C1` (stereo unspecified), the cell viability was 39.4%.

As to `C=C1C[C@@]23CC[C@H]4[C@@](C)(CCC[C@@]4(C)C(=O)O)[C@@H]2CC[C@@H]1C3` [Kaurenoic acid], the cell viability stood at 112%.

Take `CC(C)[C@H](NC(=O)[C@H](CC(=O)O)NC(=O)[C@H](CCCCN)NC(=O)[C@@H](N)CCCN=C(N)N)C(=O)N[C@@H](Cc1ccc(O)cc1)C(=O)O` [Thymopentin]: the cell viability is 95.8%.

As to `C=CC(=O)Nc1cccc(Nc2nc(Nc3ccc(NC4CN(CCF)C4)cc3OC)ncc2C(F)(F)F)c1`, the cell viability turned out to be 4.64%.

Consider `CC1(C)O[C@@H]2[C@@H](CO[C@@]3(COS(N)(=O)=O)OC(C)(C)O[C@@H]23)O1` [Topiramate], for which the cell viability turned out to be 107%.

In the case of `O=S(=O)(NCCSSCCNS(=O)(=O)c1cc(Cl)ccc1Cl)c1cc(Cl)ccc1Cl`, the cell viability stood at 53.8%.

In the case of `COC(=O)CCC(C)C1CCC2C3C(O)CC4CC(O)CCC4(C)C3CC(O)C12C` (stereo unspecified) [Methyl Cholate], the cell viability came to 55.6%.

In the case of `COc1ccc(C2=NC(c3ccc(Cl)cc3)C(c3ccc(Cl)cc3)N2C(=O)N2CCNC(=O)C2)c(OC(C)C)c1` (stereo unspecified) [Nutlin-3b], the cell viability is 77.2%.

Regarding `Clc1ncnc2nc[nH]c12` [6-Chloropurine], the cell viability is 88.9%.

In the case of `CCC1=C[C@@H]2CN(C1)Cc1c([nH]c3ccccc13)[C@@](C(=O)OC)(c1cc3c(cc1OC)N(C)[C@H]1[C@@](O)(C(=O)OC)[C@H](OC(C)=O)[C@]4(CC)C=CCN5CC[C@]31[C@@H]54)C2` [Vinorelbine Tartrate], the cell viability amounted to 0.68%.

As for `Cc1nccn1CC1CCc2c(c3ccccc3n2C)C1=O` (stereo unspecified) [Ondansetron hydrochloride (Zofran)], the cell viability was determined as 102%.

`CC(C)=CCCC(C)(O)C1CCC2(C)C1C(O)CC1C3(C)CCC(O)C(C)(C)C3CCC12C` [(20S)-Protopanaxadiol]: the cell viability turned out to be 102%.

As to `C[C@@H]1O[C@@H](O[C@@H]2[C@@H](O)[C@H](OCCc3ccc(O)c(O)c3)O[C@H](CO)[C@H]2OC(=O)/C=C/c2ccc(O)c(O)c2)[C@H](O)[C@H](O)[C@H]1O` [Verbascoside], the cell viability was 81.9%.

Turning to `C=C1C[C@@]23CC[C@H]4[C@@](C)(CCC[C@@]4(C)C(=O)O)[C@@H]2CC[C@]1(O[C@@H]1O[C@@H](CO)[C@@H](O)[C@H](O)[C@@H]1O[C@@H]1O[C@@H](CO)[C@@H](O)[C@H](O)[C@@H]1O)C3` [Steviolbioside], the cell viability was 118%.

On to `CNc1ccc([N+](=O)[O-])c(Nc2ccc3[nH]ncc3c2)n1`, for which the cell viability worked out at 18.1%.

As for `CN(C)/N=N/c1[nH]cnc1C(N)=O` [Dacarbazine (DTIC-Dome)], the cell viability worked out at 97.6%.

For `Cc1ccc(CN(CC(O)COc2cccc3[nH]ccc23)C(C)(C)C)cc1` (stereo unspecified), the cell viability turned out to be 68%.

For the compound `CN1CCN(C2=Nc3cc(Cl)ccc3Nc3ccccc32)CC1` [Clozapine (Clozaril)], the cell viability worked out at 101%.

Regarding `C[C@]1(O)C[C@@H](O)[C@@H]2C=CO[C@@H](O[C@@H]3O[C@H](CO)[C@@H](O)[C@H](O)[C@H]3O)[C@@H]21` [Leonuride], the cell viability came out at 102%.

Consider `CCCCCCCCCC(C)O` (stereo unspecified) [2-Undecanol], for which the cell viability was found to be 110%.

With `CC(C)(C)n1nc(-c2ccc(Cl)cc2)c2c(N)ncnc21`, the cell viability was 66%.

As to `Cc1cc(O)c(-c2ccc([C@@H](C)CN(C)C)cc2)c2c1[nH]c(=O)c1sccc12`, the cell viability amounted to 0.25%.

In the case of `CC1(C)CC[C@]2(C(=O)O)CC[C@]3(C)C(=CC[C@@H]4[C@@]5(C)CC[C@H](O)C(C)(C)[C@@H]5CC[C@]43C)[C@@H]2C1` [Oleanolic Acid (Caryophyllin)], the cell viability stood at 85.6%.

With `C[C@@H]1CC[C@@]2(OC1)O[C@H]1C[C@H]3[C@@H]4CC=C5C[C@@H](O[C@@H]6O[C@H](CO)[C@@H](O)[C@H](O)[C@H]6O)CC[C@]5(C)[C@H]4CC[C@]3(C)[C@H]1[C@@H]2C` [Trillin], the cell viability was 84.5%.

For `CCCCCCOC(=O)c1cc(=O)c(O)c2c(O)c(O)c(OC)cc2c1`, the cell viability stood at 61.5%.

Take `CCOc1ccc(Cc2cc([C@@H]3O[C@H](SC)[C@@H](O)[C@H](O)[C@H]3O)ccc2Cl)cc1` [Sotagliflozin (LX4211)]: the cell viability stood at 89.7%.

As to `c1cc(CN2CCCNCCNCCCNCC2)ccc1CN1CCCNCCNCCCNCC1` [Plerixafor], the cell viability turned out to be 94.8%.

With `Nc1ncnc2c1ncn2C(C=O)OC(C=O)CO` (stereo unspecified) [Adenosine Dialdehyde (ADOX)], the cell viability amounted to 25.3%.

As for `COc1ccc(CNc2nc(N3CCC[C@H]3CO)ncc2C(=O)NCc2ncccn2)cc1Cl` [Avanafil], the cell viability is 103%.

Consider `CC(C)=CC(O)C/C(C)=C/COc1c2ccoc2cc2oc(=O)ccc12` (stereo unspecified) [Notopterol], for which the cell viability amounted to 71.2%.

Consider `Cc1nc(N(C)C(=O)Cc2ccc(-c3ccccn3)cc2)sc1S(N)(=O)=O` [Pritelivir (BAY 57-1293)], for which the cell viability was 108%.

As for `C[C@@H](CN1CC(=O)NC(=O)C1)N1CC(=O)NC(=O)C1` [Dexrazoxane], the cell viability was 89.8%.

In the case of `O=C(O)[C@H]1O[C@@H](Oc2cc3oc(-c4ccc(O)cc4)cc(=O)c3c(O)c2O)[C@H](O)[C@@H](O)[C@@H]1O` [Scutellarin], the cell viability is 102%.

As to `CC(C)=CCCC(C)(O)C1CCC2(C)C1C(O)CC1C3(C)CCC(O)C(C)(C)C3C(OC3OC(CO)C(O)C(O)C3OC3OC(C)C(O)C(O)C3O)CC12C` [(20S)Ginsenoside Rg2], the cell viability was 104%.

As to `C=CC(=O)N[C@H]1CCOC[C@H]1Nc1ncc2cc(-c3c(Cl)c(OC)cc(OC)c3Cl)ccc2n1`, the cell viability stood at 78.8%.

With `C=C[C@]1(C)C[C@@H](OC(=O)CSC(C)(C)CNC(=O)[C@H](N)C(C)C)[C@]2(C)[C@H](C)CC[C@]3(CCC(=O)[C@H]32)[C@@H](C)[C@@H]1O` [Valnemulin HCl], the cell viability came out at 80.8%.

For orientation: cell viability means a read-out of living cells in per cent, often relative to untreated cells.

(Values after the supplement of paper PMC10981050.)
